Only some compounds are listed: those with a hit (about 4.7% of all), similar ones and a draw of the others.
D1 agonist: human D1 receptor agonism | P21728 | activation, % at 2 µM | 360,000 compounds, 1% hits | HEK293 T-REx D1 cells, calcium flux, agonist mode; in the data active = activation above about 30%; also: 0% is about no effect
Target sequence (P21728 whole entry, looked up): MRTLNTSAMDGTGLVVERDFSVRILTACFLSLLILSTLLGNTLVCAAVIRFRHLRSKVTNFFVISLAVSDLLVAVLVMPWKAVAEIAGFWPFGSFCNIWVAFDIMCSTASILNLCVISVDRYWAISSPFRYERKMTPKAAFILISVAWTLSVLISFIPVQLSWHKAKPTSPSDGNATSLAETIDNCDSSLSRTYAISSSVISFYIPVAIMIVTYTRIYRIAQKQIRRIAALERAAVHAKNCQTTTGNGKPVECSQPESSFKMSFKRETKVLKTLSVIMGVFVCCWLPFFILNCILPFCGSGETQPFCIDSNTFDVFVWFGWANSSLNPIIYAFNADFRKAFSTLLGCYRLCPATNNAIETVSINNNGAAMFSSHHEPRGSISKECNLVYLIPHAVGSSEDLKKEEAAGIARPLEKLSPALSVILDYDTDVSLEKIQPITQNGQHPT
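Inducible HEK293 T-REx D1 cells, force-coupled to calcium signalling, were plated at 4000 cells/well with tetracycline and held overnight at 30 C. After no-wash calcium dye loading, compound-evoked calcium rise over 180 s flagged agonists.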
D1 potentiator: potentiators of human D1 dopamine receptor | HEK293 TREx D1 cells, calcium flux, dopamine EC20 potentiation | potentiation, % at 10 µM | P21728 | 360,000 compounds, 0.036% hits; in the data active = potentiation above about 30%; also: 0% is about no effect
TRHR enhancer-1: TRH receptor (human) allosteric enhancement; 360,000 compounds, 0.66% hits; TRHR cells, fluo-8 calcium fluorescence, EC20 TRH enhancement; enhancement, % at 2 µM; in the data active = enhancement above about 30%; also: 0% is about no effect
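Enhancer read-out: after compound pinning and an initial kinetic agonist-mode read, an EC20 of TRH (10 nM final) was injected and fluo-8 calcium signal (Ex 480/Em 530) followed at 1 s/cycle for 100 cycles in TRHR-expressing cells.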
D1 antag: blocks dopamine activation of the human D1 receptor. P21728. HEK293 TREx D1 cells, calcium flux, dopamine EC80; stronger effect = lower value. activity change, negative = inhibition, % at 10 µM. 360,000 compounds, 3.2% hits. AID 504652; in the data active = activity change below about -30%; also: % is scaled to controls: 0 for no effect and ±100 for the full control effect
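Tetracycline-induced HEK293 Trex D1 cells, force-coupled to calcium, dye-loaded; compounds added and read 180 s, then EC80 dopamine added and calcium flux tracked kinetically another 180 s.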
TRHR agonist-1: activates the human TRH receptor; P34981; TRHR cells, calcium flux fluo-8, FDSS agonist mode; activation, % at 2 µM; 360,000 compounds, 0.18% hits; AID 493084; in the data active = activation above about 30%; also: 0% is about no effect
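Fluo-8-loaded TRHR cells; 10 s baseline, compound added, kinetic Ca2+ fluorescence read 1/s, agonist mode.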
TRHR enhancer-2: confirmation of human TRH receptor allosteric enhancers; shares compounds with TRHR enhancer-1; TRH receptor cell assay, enhancer confirmation qHTS; activity change, negative = inhibition, % at 46.1 µM; 970 tested, under 10 active; AID 493076;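 also: compound effect scored on response to added TRH at EC20 of 10 nM; 0% is about no effect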
TRHR agonist-2: human TRH receptor agonism confirmation. TRHR-expressing cells, agonist activation read-out. shares compounds with TRHR enhancer-1. 970 compounds, 8% hits. Potency, µM (doses to about 46.1 µM), inactives show at the top dose activation, actives largely listed as activators. AID 493078; also: potency is read from the fitted curve at half-maximal effect; 0% is about no effect; nearly all actives have a fitted effect of over 75% in size
An asterisk follows results filed as active; ? = inconclusive; · = no result given; ! = not confirmed by another sample. Unless noted, calls follow the shape of the dose curve; as a rule, active = well fitted curve in the direction sought with a large enough effect; inconclusive = small, poorly fitted or top-dose-only effect, or another doubt; inactive = no such curve, though single readings can be large; an effect the other way counts as inactive or inconclusive.

SMILES	D1 agonist	D1 potentiator	TRHR enhancer-1	D1 antag	TRHR agonist-1	TRHR enhancer-2	TRHR agonist-2
Cn1c(O)c(/C=N/NC(=O)c2cc3ccccc3cc2O)c2ccccc21	146.5*	·	3.0	-17.2	45.7*	-0.5	13µM*
CCN(CC)c1ccc(/C=C2\CCC(/C=N/NC(=O)c3ccc(=O)n(C)c3)=C2N2CCOCC2)cc1	73.8*	7.1	11.0	12.6	35.9*	9.0	?
CNS(=O)(=O)c1cn(CC(=O)NCc2cccc(OC)c2)cc1S(=O)(=O)NC	2.4	-0.2	-8.3	18.5	-0.6	·	·
C=CCOc1ccccc1CN1CCC(Oc2ccc(C(=O)N3CCCC3)cc2)CC1	4.6	-4.8	-1.5	-11.5	0.0	·	·
O=c1ccc2cc3c4c(c2o1)CCCN4CCC3	75.2*	-2.9	-5.4	-19.9	47.4*	?	20.6µM*
Cc1nc(Oc2ccc(F)cc2Cl)c2oc3ccccc3c2n1	0.6	-1.0	-2.6	-2.4	0.0	·	·
COCCCNC(=O)c1ccc(Cn2c(=O)c3ccccc3n(CC(=O)Nc3c(C)cccc3C)c2=O)cc1	-0.5	-0.6	-6.8	-12.1	0.5	·	·
Cc1cc(OCCCCNC(C)C)cc(C(C)C)c1	7.1	1.9	42.4*	-3.0	0.4	9.9	1.7%
CCOC(=O)c1[nH]c(C)c(C(=O)N(CC)CC)c1C	2.1	-0.1	52.1*	-2.3	-0.1	-7.8	0.7%
COc1ccccc1CN(CC(=O)NCc1ccc2c(c1)OCO2)C(=O)c1csnn1	-1.9	4.0	-7.7	-1.5	-0.1	·	·
CN(CC(=O)NCc1ccc2c(c1)OCO2)S(=O)(=O)c1ccc(F)cc1	1.1	2.3	42.5*	0.5	-0.2	8.3	-0.7%
Cc1c(Cl)cccc1NC(=O)C(C)n1nnc2sc3c(c2c1=O)CCCC3 (stereo not drawn)	-1.1	2.1	2.8	-7.3	-0.8	·	·
C=CCNC(=O)c1c(N)n(-c2cccc(S(N)(=O)=O)c2)c2nc3ccccc3nc12	9.3	1.6	43.0*	-13.9	0.5	-2.9	?
Cc1[nH]n(-c2ccccc2)c(=O)c1C=NC1CCCCCC1	3.0	1.2	0.4	2.0	0.2	·	·
Cc1cc(C)c(NC(=O)C(C)n2nnc3sc4c(c3c2=O)CCCC4)c(C)c1 (stereo not drawn)	0.6	0.6	-1.1	-3.8	0.9	·	·
Cc1ccc(S(=O)(=O)c2cc3cc(C(=O)O)ccc3oc2=O)cc1	0.6	-1.2	8.3	2.4	-0.7	·	·
COc1ccc2c(C)c(C(=O)N3CCN(Cc4ccccc4)CC3)oc2c1	2.0	0.4	70.2*	-4.5	0.1	?	-0.4%
CCn1c2ccccc2c2cc(CNCCCN3CCOCC3)ccc21	4.9	-4.3	42.6*	-8.1	-0.2	14.3	2.8%
Cc1ccc2nc(CSc3nnc(NC(=O)COc4ccccc4)s3)cc(=O)n2c1	2.8	-0.4	-1.1	1.8	-0.2	·	·
Cc1cccc(-n2c(O)c(/C=N/NC(=O)c3ccccc3Cl)c3ccccc3c2=O)n1	8.4	-2.9	14.5	1.1	5.3	·	·
CCCn1c(N)c(C(=O)CSc2nncs2)c(=O)[nH]c1=O	3.6	·	41.0*	-13.1	0.0	-0.2	-0.6%
CCCCCN1C=CC=C/C1=C\C=C(C#N)C#N	71.2*	3.9	-1.7	1.6	30.6*	-4.3	20.6µM*
O=[N+]([O-])/C=C\c1ccc(N2CCCC2)c(F)c1	126.7*	-12.2	-10.8	18.4	72.8*	-12.7	?
O=[N+]([O-])c1ccc(/C=N/Nc2nc(N3CCCC3)nc(N3CCCC3)n2)o1	0.8	-1.4	-1.5	-13.3	-0.3	·	·
CCOC(=O)Cn1c(=O)n(CC2CCCO2)c2nc(-c3cccc(C)c3)nc(C(N)=O)c21 (stereo not drawn)	3.2	1.3	-2.2	14.3	-0.1	·	·
SMILES	D1 agonist	D1 potentiator	TRHR enhancer-1	D1 antag	TRHR agonist-1	TRHR enhancer-2	TRHR agonist-2
Cc1ccc(CNc2ncnc3onc(C)c23)cc1	20.7	-9.2	-4.4	-18.3	-0.8	·	·
O=C(CSC1=Nc2ccccc2N=C(c2ccc(F)cc2)C1)Nc1cccc(C(F)(F)F)c1	10.0	-2.5	1.6	-7.8	1.7	·	·
CCOC(=O)Nc1ccc2c(C)cc(=O)oc2c1	-0.4	-10.2	5.8	0.0	0.7	·	·
CCN(CC)c1ccc(/C=N/NC(=O)c2cccc(S(=O)(=O)N3CCOCC3)c2)c(O)c1	12.1	-4.3	-1.5	-29.0	39.3*	2.6	?
CC(C)CC1=NN2C(=N)/C(=C\c3coc4ccccc4c3=O)C(=O)N=C2S1	61.2*	-4.5	13.6	0.9	25.5	-0.4	2.59µM*
CC(C)CN(CC(C)C)S(=O)(=O)N1CCC(C(=O)NCc2cccnc2)CC1	2.3	3.7	6.8	21.2	-2.0	·	·
CC(=O)c1ccc(NC(=S)N2CCN(c3cccc(Cl)c3)CC2)cc1	5.1	-7.3	-4.4	·	-0.3	·	·
O=C(NCCc1csc(-c2cccnc2)n1)c1cccc2ccccc12	-0.1	0.3	-0.2	-20.4	-0.2	·	·
O=C(c1ccc(C(F)(F)F)cc1)C1CCCN(C(=O)CN2CCCC2=O)C1 (stereo not drawn)	-0.1	-1.6	56.3*	21.7	-0.2	-3.0	4.4%
COc1ccc(CC(=O)Nc2cc(S(=O)(=O)N3CCCCC3)ccc2C)cc1	2.8	0.3	-12.9	3.3	-0.2	·	·
CC(=O)c1c(C)[nH]c(C(=O)COC(=O)COc2ccccc2F)c1C	4.4	-11.4	51.9*	14.2	-1.5	-1.3	-0.5%
COc1cc(NC(=O)[C@@H](NC(=O)N2CCn3c2nc2ccccc23)C(C)C)cc(OC)c1	-0.8	10.2	43.2*	21.7	0.2	1.3	1.5%
COc1cc(/C=C2\SC(=S)N(N3CCOCC3)C2=O)cc(OC)c1OC	7.6	16.7	-5.6	-13.1	1.5	·	·
Cc1ccc(N(CCC#N)C(=O)COC(=O)C2CCN(S(=O)(=O)c3ccc4c(c3)OCCO4)CC2)cc1	7.1	-0.9	5.2	-16.1	0.4	·	·
CC(=O)N1CCN(CC(=O)Nc2cc(S(=O)(=O)N3CCOCC3)ccc2C)CC1	2.5	-7.5	-7.4	-2.4	0.3	·	·
CN(C(=O)COC(=O)Cn1c(C(F)(F)F)nc2ccccc21)c1c(N)n(Cc2ccccc2)c(=O)[nH]c1=O	1.4	6.8	-0.3	-12.6	0.4	·	·
COc1ccc(C(C)=O)cc1COC(=O)Cc1cc(OC)c(OC)c(OC)c1	7.1	-4.3	-3.0	-4.0	28.6	-3.7	-0.7%
CCCn1c2ccccc2c2nnc(SC(CC)C(=O)Nc3sc4c(c3C#N)CCCC4)nc21 (stereo not drawn)	-1.7	-2.8	8.3	·	25.5	3.9	-0.7%
COc1cccc(C2c3[nH]c4ccccc4c3CCN2Cc2cnn(C)c2)c1 (stereo not drawn)	2.4	-2.3	61.4*	-22.0	0.2	3.0	?
O=C(NCCc1ccc(Cl)cc1)C12CC3CC(CC(O)(C3)C1)C2	-0.3	1.0	45.0*	6.5	0.4	0.1	0.7%
COC(=O)CN(c1nc(C)cc(OC)n1)S(=O)(=O)c1ccccc1	1.4	0.4	68.1*	-16.0	-0.6	-7.2	1.5%
C=CCN(C(=O)CSc1nc2[nH]ncc2c(=O)n1-c1ccccc1OC)c1ccccc1	5.8	-2.1	-5.4	29.8	31.5*	-3.2	2.5%
